High-throughput results (PubChem BioAssay)
PKA inh = blocks human protein kinase A activity | PKA Kemptide phosphorylation, Kinase-Glo ATP luminescence | inhibition, % at 6 µM | 65,000 compounds, 0.1% hits;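 active means inhibition above the screen-wide mean inhibition plus 3 SD, cut at about 21% in these data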
D1 allo mod = D1 dopamine receptor (human) allosteric modulation; HEK293 D1, CRE-luciferase, dopamine EC30 potentiation; actives deviate in either direction; B-score at 10 µM; 58,000 compounds, 5.9% hits; AID 641;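 active means luminescence count or its row- and column-corrected plate score outside the 99.7% band of the plate's sample wells, on either side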
Target sequence (P21728 whole entry, looked up): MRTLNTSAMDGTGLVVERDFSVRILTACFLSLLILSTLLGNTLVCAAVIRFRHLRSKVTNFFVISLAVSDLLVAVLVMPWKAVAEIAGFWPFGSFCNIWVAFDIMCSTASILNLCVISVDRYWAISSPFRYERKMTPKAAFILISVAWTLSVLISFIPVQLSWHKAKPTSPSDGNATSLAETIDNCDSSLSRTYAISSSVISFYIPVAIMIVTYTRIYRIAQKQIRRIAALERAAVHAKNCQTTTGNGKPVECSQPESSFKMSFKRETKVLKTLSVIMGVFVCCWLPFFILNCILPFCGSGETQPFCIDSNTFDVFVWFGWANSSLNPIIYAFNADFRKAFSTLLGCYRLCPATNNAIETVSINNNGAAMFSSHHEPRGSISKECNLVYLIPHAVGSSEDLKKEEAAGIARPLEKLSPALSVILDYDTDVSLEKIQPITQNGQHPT
hDAT+cocaine = changed human dopamine transporter uptake under cocaine IC80. LLC-PK1 hDAT cells, [14C]-dopamine uptake with cocaine IC80; actives deviate in either direction. B-score at 10 µM. 110,000 compounds, 1.3% hits. AID 449768;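 active means Z score or B-score, a plate-position-corrected score, falls beyond the plate's 99.7% confidence bounds, in either direction; inactive means both scores lie inside the 99.7% bounds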;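 further: scored against the spread of the other compound wells on the same plate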
JNK3 blocker = JNK3 (human) kinase inhibition | P53779 | purified JNK3 kinase activity, HTS | inhibition, % at 8 µM | 60,000 compounds, 0.61% hits; in the data active means inhibition above about 17%;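 further: 0% = DMSO and 100% = reference inhibitor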
ROCK2 blocker = ROCK2 (human) kinase inhibition; purified ROCK2, Kinase-Glo ATP depletion luminescence; 60,000 compounds, 0.35% hits; inhibition, % at 6 µM;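 active means inhibition above the screen-wide mean inhibition plus 3 SD, cut at about 18% in these data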;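 further: plate controls were DMSO wells for no effect and Y-27632 control wells after no-enzyme background subtraction for full effect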
* marks the source's active call; other numbers are inactive results; . = not tested or not shown. Shown is part of a subset that was picked to be rich in hits.

SMILES	PKA inh	D1 allo mod	hDAT+cocaine	JNK3 blocker	ROCK2 blocker
COCCNC(=O)C1c2ccccc2C(=O)N(CCOC)C1c1ccc(F)cc1 (configuration not stated)	6.1	-0.367	-7.61*	.	.
CC[N+](C)(C)CCN(Cc1ccc(Cl)cc1)c1ccccn1	.	.	-0.255	.	.
Cc1ncc([N+](=O)[O-])n1CCOC(=O)Nc1ccc(Cl)c(Cl)c1	.	.	-0.147	.	.
Cc1nc(NC(=O)c2ccc(Br)o2)sc1C	.	.	-0.539	.	.
Cc1cccc(-n2ncc3c(NCc4cccnc4)ncnc32)c1	4.7	-5.06*	-0.0277	-0.3	1.2
N#Cc1cccc(NC(=O)NCCc2c[nH]c3ccccc23)c1	8.2	-3.04	.	-1.7	21.6*
CN(C)c1nc(N2CCCCC2)nc(N2CCCCC2)n1	-0.7	.	.	0.6	0.0
CCOC(=O)NC(NC(=S)Nc1ccccc1[N+](=O)[O-])C(Cl)(Cl)Cl (configuration not stated)	.	.	-3.53*	.	.
CN1/C(=C\C(=O)c2cccs2)Sc2ccccc21	-1.3	-4.76*	0.0837	-6.9	-7.3
O=C(CSc1nc2ccccc2s1)N1CCN(C(=O)c2ccco2)CC1	-2.5	0.476	0.931	2.7	3.3
C#CC(CC)(CC)NC(=O)c1c(C)noc1C	-1.2	0.0374	-0.385	1.8	1.0
Cc1cc(C)n(C(=O)c2cccc(S(=O)(=O)N3CCOCC3)c2)n1	5.6	-0.256	-8.32*	2.8	5.7
NC1=NC[C@H](c2ccccc2)N1CCc1cccc(F)c1	.	.	1.49	.	.
COc1cccc(C(C(=O)NC2CCCC2)N(Cc2ccccc2OC)C(=O)c2ccco2)c1 (configuration not stated)	.	.	1.61	.	.
CCc1nc(Sc2nc(C)cc(C)n2)c2oc3ccccc3c2n1	9.4	0.919	1.23	2.0	-1.5
COc1ccc(C2CC(c3cccc(OC)c3)n3nc(N)nc3N2)cc1 (configuration not stated)	1.0	-0.413	-0.344	6.9	5.4
Cc1cccc(C)c1NC(=O)CSc1nnc(-c2ccco2)c(-c2ccco2)n1	.	.	0.385	.	.
O=C(Nc1ccc(-c2nc3ccccc3[nH]2)cc1)C1CCCO1 (configuration not stated)	-22.1	-4.95*	0.0591	-4.3	-47.9
c1ccc(Cn2c(CNc3nc4ccccc4n3CCN3CCOCC3)nc3ccccc32)cc1	4.6	0.904	0.928	1.8	6.4
Cc1ccc(-c2nnc(SCc3ccccc3F)o2)cc1	11.5	-2.09	0.339	1.8	2.2
O=C(CN1CCC(n2nnc3ccccc32)CC1)Nc1ccc2c(c1)CCC2	11.2	.	3.09*	-4.1	4.0
CCOC(=O)C1=C(c2ccccc2)OC(N)=C(C#N)C1C1CCCCC1 (configuration not stated)	.	.	-1.65*	.	.
O=C1CC(N2CCN(c3cccc(C(F)(F)F)c3)CC2)C(=O)N1c1ccccc1F (configuration not stated)	-6.6	-0.937	3.16*	-0.2	-2.3
c1ccc(NCc2nnc3n2CCCCC3)cc1	11.7	-0.964	1.94*	1.6	7.4
C/C=C/C=[N+](\[O-])C(C)/C(=N/O)c1ccc(F)cc1 (configuration not stated)	10.4	-5.69*	-0.00468	-2.8	1.9
SMILES	PKA inh	D1 allo mod	hDAT+cocaine	JNK3 blocker	ROCK2 blocker
COc1cccc(C(=O)Nc2ccc3nc(N4CCN(c5ncccn5)CC4)cc(C)c3c2)c1OC	7.5	1.36	-6.88*	.	.
Cc1cc(C)cc(OCC(=O)NCC2CCCO2)c1 (configuration not stated)	.	-4.78*	0.327	.	.
CCCc1cc(=O)[nH]c(SCC)n1	3.4	-0.487	1.07	3.5	3.1
Cc1ccnc(NC(=O)CCCOc2cc(=O)n(C)c3ccccc23)c1	2.6	-3.3*	0.796	27.3*	9.0
COCCn1c(CN2CCN(c3ccc(F)cc3)CC2)nc2c1c(=O)n(C)c(=O)n2C	-1.3	-1.1	-0.762	-2.0	2.1
COc1cc2c(c(OC)c1CC=C(C)C)C[C@H](c1ccc(O)cc1O)CO2	.	.	3.35	.	.
COc1ccc(N2CCN(C(=O)COc3ccccc3)CC2)cc1	7.5	0.432	1.86*	6.1	6.7
CCOc1ccc(-c2nnc(-c3cccs3)o2)cc1OCC	14.2	5.05*	-0.211	4.1	6.3
COc1ccc(CCC(=O)Nc2nc3c(s2)CN(C)CC3)cc1OC	-0.9	0.00643	0.143	-4.4	109.1*
O=C(C[n+]1cc2ccccc2c2ccccc21)c1ccccc1	.	.	-0.264	.	.
CCCCN(C)C(=O)CSc1nc(NCc2ccc(OC)cc2)c2ccccc2n1	.	.	2.47*	.	.
CCOC(=O)C(=O)/C(C#N)=C/Nc1ccccc1	.	.	0.295	.	.
Nn1c(N2CCCCC2)nc2ccccc21	.	.	0.281	.	.
O=C(NCc1ccccc1)c1ccc(C2SCC(=O)N2Cc2ccccc2)cc1 (configuration not stated)	.	.	0.458	.	.
COc1cc(/C(C#N)=C/c2ccccc2)c([N+](=O)[O-])cc1OC	.	.	0.285	.	.
CCOc1ccc(-c2nnc3n2N=C(c2ccc(OC)cc2)CS3)cc1	8.2	.	-0.121	.	.
CCC(C(=O)NC1CCCCC1)n1c(SCc2cccc(F)c2)nc2ccncc21 (configuration not stated)	.	.	2.79*	.	.
CC(C)(C)[C@]1(O)CCN2C[C@H]3c4ccccc4CCc4cccc(c43)[C@@H]2C1	.	.	1.44	.	.
CCN(CC)c1ccc(NC(=O)c2ccco2)cc1	5.9	-2.97*	0.0992	-12.3	4.4
Cc1cccc(NC(=O)c2cc(NC(=O)c3ccco3)ccc2Cl)n1	6.5	-0.079	-0.348	8.2	1.0
Cc1nc(NCc2ccco2)c2c3c(sc2n1)CCC3	8.1	-4.71*	0.0783	6.0	8.2
CCN(CC)S(=O)(=O)c1ccc(S(=O)(=O)Nc2ccc(C(=O)N3CCCC3)cc2)cc1	-4.4	-0.0229	-0.147	0.5	-7.2
O=S(=O)(NCc1ccccn1)c1ccccc1	.	.	-2.86*	.	.
Cc1[nH]c(=O)[nH]c1C(=O)CCCCC(=O)OCC(=O)Nc1ccccn1	5.5	0.188	-0.0765	43.1*	7.9
Cc1ccc(N2CC3=C(C2=O)C(c2ccccc2)NC(=O)N3C)cc1 (configuration not stated)	.	.	-1.51*	.	.
CC(C)(C)OC(=O)NCCCC1=CC2=CC(=O)C(C)(OC(=O)c3ccc(Cl)nc3)C(=O)C2=CO1 (configuration not stated)	.	.	-0.685	.	.
CCn1c(=N)n(CC(O)c2ccccc2)c2ccccc21 (configuration not stated)	.	.	-0.628	.	.
COc1ccccc1N1CSC2=C(C#N)C(c3ccc(SC)cc3)CC(=O)N2C1 (configuration not stated)	6.4	-0.225	-0.542	9.9	6.3
Cn1c(=O)[nH]c(=O)c2c1nc(N1CCN(c3ccccc3)CC1)n2CCSc1ncccn1	-3.5	-4.19*	0.909	0.9	-0.9
